We go through 92 compounds from PubChem BioAssay AID485317 (Broad Institute, 2010).

The campaign covered roughly 290,000 compounds. About 11,000 (3.8%) were called active. Shown is part of a subset that was picked to be rich in actives. A number with no mark means an inactive call.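 The calls were made as follows: active = mean replicate inhibition above about 79%, with every replicate also reaching it (limit read from the data); inconclusive = only one of the two criteria met; inactive = mean below limit and not every replicate reaching it.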

The term inhibition denotes the relative decrease from the control value, in per cent.

For this test, the target named is FAD-linked sulfhydryl oxidase ALR (Homo sapiens) (UniProt P55789). Description: ALR-catalysed DTT oxidation blockers – biochemical, H2O2 detection, HRP-luminol luminescence, single point, primary screen (AID 485317). The note with it: purified ALR, stronger effect = higher value, concentration not given here.
FAD-linked sulfhydryl oxidase ALR (Homo sapiens), sequence (P55789 whole entry, looked up): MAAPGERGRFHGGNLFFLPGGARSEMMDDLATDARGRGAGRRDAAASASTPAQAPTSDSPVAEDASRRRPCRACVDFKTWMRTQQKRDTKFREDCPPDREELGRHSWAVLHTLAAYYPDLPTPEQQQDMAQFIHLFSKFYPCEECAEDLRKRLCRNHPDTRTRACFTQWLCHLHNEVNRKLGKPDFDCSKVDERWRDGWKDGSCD
With `CCOC(=O)Cc1csc(NC(=O)CSc2nnc(-c3cccnc3)n2Cc2ccco2)n1`, the inhibition was -5.11%.

Consider `COc1ccc(C2(C)ON(c3ccccc3C(F)(F)F)C2=O)cc1` (configuration not stated), for which the inhibition is 1.44%.

With `O=C(CCCN=C1NS(=O)(=O)c2ccccc21)OCC(=O)c1ccc(F)c(F)c1`, the inhibition was -7.91%.

Take `COCCn1c(SCC(=O)N2CCCCCC2)nc2c(c1=O)SCC2`: the inhibition was -0.691%.

As to `COc1cnn(-c2ccc([N+](=O)[O-])cc2)c(=O)c1Cl`, the inhibition is 4%.

For the compound `COc1ccc(S(=O)(=O)N2CCCCC2)cc1NC(=O)COc1ccccc1`, the inhibition is -4.75%.

Consider `Cc1cc2nnc(SCC(=O)N3CCN(c4ccccc4)CC3)n2c(N)n1`, for which the inhibition is 98% (active).

As for `CCN1C(=O)[C@@H]2[C@@H](c3ccc(-c4ccccc4)cc3)N3CCCC[C@@]3(C(=O)OC)[C@@H]2C1=O`, the inhibition is -1.67%.

On to `CC1CCCCC12NC(=O)N(CC(=O)OCc1c(F)cccc1Cl)C2=O` (configuration not stated), for which the inhibition is 25.1%.

Turning to `CCN(CC)c1ccc(C2C3CCCCC3(O)CCN2CC(=O)Nc2ccccc2)cc1` (configuration not stated), the inhibition is 97.5% (active).

For the compound `CC(=NCc1ccco1)c1c(C(F)(F)F)[nH]n(-c2nc3ccccc3s2)c1=O`, the inhibition is 92.1% (active).

As for `Cc1ccc(F)cc1NC(=O)CSCc1c(C)noc1C`, the inhibition is 9.91%.

Turning to `CCCc1nc2ccccc2c(=O)n1NC(=O)c1c(O)c2ccccc2[nH]c1=O`, the inhibition was -6.61%.

Consider `CCOc1ncccc1C(=O)OCc1cn2cc(Cl)ccc2n1`, for which the inhibition is -2.41%.

Turning to `CC(C)(C)C(=O)CN1C2=NCCN2c2ccccc21`, the inhibition was 93.6% (active).

Turning to `O=C(COC(=O)COc1ccccc1F)Nc1cccc(S(=O)(=O)N2CCCCC2)c1`, the inhibition is -10.2%.

With `CNC[C@H]1Oc2c(NC(=O)C3CCCCC3)cccc2C(=O)N([C@H](C)CO)C[C@@H]1C`, the inhibition was -1.07%.

Take `Cc1cc(-c2nnc(SCC(=O)Nc3ccc(F)cc3)n2N)n[nH]1`: the inhibition was -1.02%.

As to `COC1=C/C(=C/c2c(N)n3nc(CC(=O)N4CCOCC4)sc3nc2=O)C=CC1=O`, the inhibition is 99.1% (active).

Take `CN(Cc1c(F)cccc1Cl)C(=O)CNC(=O)c1ccc2c(c1)OCO2`: the inhibition is 1.35%.

On to `Cc1ccc(NNC(=O)C2CCC2)cc1C`, for which the inhibition is 98.5% (active).

Regarding `O=C1CCCC(O)=C1N=Nc1ccc(S(=O)(=O)N2CCOCC2)cc1`, the inhibition was -10.4%.

Take `CS(=O)(=O)c1ccc(C(=O)OCC(=O)NNC(=O)COc2ccc(Cl)cc2)cc1`: the inhibition was -1.94%.

On to `Cc1c(O)c(C)c2c(c1O)C(=O)C[C@@H](c1ccccc1)O2`, for which the inhibition is 2.46%.

As for `CCC(=O)N1c2ccc(S(=O)(=O)CCC(=O)N3CCN(c4ccccc4)CC3)cc2CC1C` (configuration not stated), the inhibition is 98.5% (active).

Turning to `Cc1ccc(Nc2nnc(SC(C)C(=O)NC3CC3)s2)cc1` (configuration not stated), the inhibition was 7.72%.

Regarding `CCC(=O)c1ccc(OCC(=O)Nc2ccc(N3CCCCC3)cc2)cc1`, the inhibition is -9.1%.

With `C=CCC[C@@H](Cc1ccc(F)cc1)C(=O)OC[C@@H](C)NC(=O)[C@H](CC=C)CC(=O)N(CCO)Cc1ccccc1`, the inhibition is -10.3%.

Regarding `COc1ccc(C(=O)NCC(c2ccco2)N2CCc3ccccc32)cc1OC` (configuration not stated), the inhibition is 72.4%.

`O=C(COC(=O)c1cccc(Cl)c1)NC(=O)NCc1ccccc1`: the inhibition was -1.07%.

Take `CC1(c2ccccc2)NC(=O)N(CC(=O)Nc2cc(Cl)ccc2N2CCOCC2)C1=O` (configuration not stated): the inhibition was 13.2%.

In the case of `CN(C)CCn1c2c(c(SCC(=O)Nc3ccccc3C(F)(F)F)nc1=O)CCCC2`, the inhibition was 0.246%.

Consider `CC1CCCN(C(=O)c2cc(-c3ccco3)nc3ccccc23)C1` (configuration not stated), for which the inhibition was 6.96%.

For `C=CCC[C@H](Cc1ccc(F)cc1)C(=O)OC[C@@H](Cc1c[nH]c2ccccc12)NC(=O)[C@H](CC=C)CC(=O)N[C@H](CO)Cc1ccccc1`, the inhibition is 1.04%.

With `CCN(CCNC(=O)C1=C(C)C(=O)OC12CCC(C)CC2)c1ccccc1` (configuration not stated), the inhibition is 98.4% (active).

Take `O=C(NNC(=O)c1ccc(Cl)nc1)c1ccc(Br)cc1`: the inhibition is -1.29%.

For the compound `Cc1cc(OCCCCOc2ccc(C#N)cc2)ccc1[N+](=O)[O-]`, the inhibition is 3.02%.

Turning to `COc1ccc(C(=O)NNC(=S)NC(=O)c2ccccc2)cc1`, the inhibition is 34.7%.

In the case of `COc1ccccc1C(=O)Nc1ccccc1C(=O)Nc1ccccc1`, the inhibition was 4.88%.

Turning to `O=C(OCc1cc(=O)n2ccsc2n1)C1(c2ccc(Cl)cc2)CC1`, the inhibition was -1.54%.

For `CCC(C)N(C(=O)COC(=O)c1nc(Cl)ccc1Cl)C1CCS(=O)(=O)C1` (configuration not stated), the inhibition was 0.398%.

`COCCN(CCOC)S(=O)(=O)NC[C@H]1O[C@@H](n2cnc3c(N)ncnc32)[C@H](O)[C@@H]1O`: the inhibition was 2.26%.

Turning to `CCCCCOc1ccc(CSC2=NCCN2)cc1[N+](=O)[O-]`, the inhibition was 98.8% (active).

As for `COc1ccccc1N(C)S(=O)(=O)c1ccc(Cl)c(C(=O)Nc2ccncc2)c1`, the inhibition was -13.7%.

As to `CS(=O)(=O)Nc1ccccc1C(=O)OCC(=O)NC1CC1`, the inhibition was -5.36%.

On to `CSCC[C@H](NC(=O)N1CCn2c1nc1ccccc12)C(=O)NCc1ccc2c(c1)OCO2`, for which the inhibition is -4.75%.

In the case of `OCCn1c(-c2ccccc2)csc1=Nc1ccccc1`, the inhibition was 99% (active).

Consider `Cc1ccc([C@@H]2CC=C(C(=O)O)[C@H](c3cccc(Cl)c3)N2S(=O)(=O)c2ccc(C)cc2)cc1`, for which the inhibition was 4.58%.

Take `COc1ccccc1C(=O)NCCC(=O)N(C)Cc1cccnc1`: the inhibition was -1.19%.

Regarding `COC(=O)[C@]1(C)CCC[C@@]2(C)C3CC[C@]4(OC(C)=O)C[C@@]3(CCC21)CC4=NO` (some centres not stated), the inhibition was -3.27%.

In the case of `COc1ccc(-c2nnc(SC(=O)N3c4ccccc4Sc4ccccc43)o2)cc1`, the inhibition is 94.9% (active).

As to `CCCCn1c(N)c(N(CCOC)C(=O)CSCC(=O)Nc2cccc(C)c2)c(=O)[nH]c1=O`, the inhibition is 6.91%.

Take `CSc1ncccc1C(=O)Nc1cccc(S(=O)(=O)N2CCOCC2)c1`: the inhibition was -2.48%.

For the compound `COc1ccc(S(=O)(=O)N(C)C[C@@H]2Oc3ccc(NS(=O)(=O)c4cn(C)cn4)cc3C(=O)N([C@@H](C)CO)C[C@@H]2C)cc1`, the inhibition was 0.531%.

Turning to `Cc1cc(C)c(C)c(S(=O)(=O)N2CCN(C(=O)c3ccc4c(=O)n5c(nc4c3)CCC5)CC2)c1C`, the inhibition was -2.44%.

With `Cc1ccc(CN2CCN(c3ccccc3Cl)CC2)o1`, the inhibition is 2%.

For the compound `Cc1ccc(S(=O)(=O)NC(C)C(=O)NCc2ccc(Cl)cc2)cc1` (configuration not stated), the inhibition is 10.6%.

With `CN1/C(=C\C(=O)c2cccnc2Cl)C(C)(C)c2ccccc21`, the inhibition was -13.8%.

On to `CSC(=S)N/N=C/c1c[nH]c2ccccc12`, for which the inhibition is 64.4%.

For the compound `COc1ccc(-c2c(C#Cc3ccccc3)c3ccccc3n2C)cc1`, the inhibition was -4.24%.

Turning to `CCN(CC)c1ccc(NC(=O)C2CCC(CNc3c(N4CCCC4)c(=O)c3=O)CC2)c(C)c1` (configuration not stated), the inhibition was 99.4% (active).

In the case of `COc1ccc(C(=O)N2CCN(c3ncccn3)CC2)cc1S(=O)(=O)N1CCOCC1`, the inhibition was -2.44%.

Take `COc1cc(OC)cc(C(=O)NC(C(=O)N2CCC2)C(C)C)c1` (configuration not stated): the inhibition was 3.67%.

On to `COc1ccc(N2CCN(S(=O)(=O)c3ccc4c(c3)N(C(C)=O)CCO4)CC2)cc1`, for which the inhibition was 89.8% (active).

`COc1cccc(C(=O)CC(=O)C(=O)Nc2ccc([N+](=O)[O-])cc2C)c1`: the inhibition was 7.39%.

As for `N#CCc1c(C#N)c(N)nc(N2CCCC2)c1C#N`, the inhibition was 6.64%.

Consider `COc1cc(/C=C/C(=O)OCC(=O)NCCCc2ccccc2)ccc1O`, for which the inhibition was 92.7% (active).

For `Cc1cc(C)cc(OCc2nnc(SCC(=O)Nc3ccccc3)o2)c1`, the inhibition was 5.24%.

Turning to `O=C(COc1ccccc1)N1CCc2ccccc2C1`, the inhibition is -0.403%.

Consider `O=C(Nc1c2c(nc3ccccc13)CCCC2)c1ccccc1Br`, for which the inhibition was -5.44%.

With `COc1cc(OC)cc(C(=O)NCC(=O)OCC(=O)NC(C)CCc2ccccc2)c1` (configuration not stated), the inhibition is -4.51%.

For `O=C(O)c1cccc(NC(=O)c2cc(-c3cccc(Cl)c3)nc3ccccc23)c1`, the inhibition was 98.6% (active).

Regarding `O=C(CSc1ccc(-c2ccco2)nn1)NCc1ccc2c(c1)OCO2`, the inhibition is 3.65%.

Take `CSCCC1NC(=O)N(CC(=O)Nc2cccc(S(=O)(=O)N3CCCCCC3)c2)C1=O` (configuration not stated): the inhibition is 9.93%.

In the case of `CCCC(=O)N1CCc2[nH]c3ccccc3c2C1`, the inhibition is -30.4%.

Regarding `CCN(CC(=O)Nc1ccc(OC)cc1)C(=O)c1ccc(Cl)c(S(=O)(=O)N2CCCC2)c1`, the inhibition is -0.437%.

With `Cc1ccc(S(=O)(=O)N2CCN(C(=O)Cc3sc(C)nc3-c3ccc(F)cc3)CC2)c(C)c1`, the inhibition was -12.2%.

Consider `CC(=O)Nc1ccc(NC(=O)C(C)OC(=O)C2CC(=O)N(CCc3ccccc3)C2)cc1` (configuration not stated), for which the inhibition was -1.82%.

For the compound `CC(C)(C)C1C/C(=C/c2ccco2)C(=O)/C(=C/c2ccco2)C1` (configuration not stated), the inhibition is 96.3% (active).

`Cc1cc(C)nc(S/C=C/C(=O)c2ccccc2)n1`: the inhibition is 18.2%.

`CC(C)CN(C(=O)CSc1nncn1C)C1CCS(=O)(=O)C1` (configuration not stated): the inhibition was 0.148%.

With `Cc1ccc(NC(=O)C/C(N)=N/O)cc1Cl`, the inhibition is -7.95%.

With `CC(C)c1ccc(NC2CCCN(C(=O)c3ccncc3)C2)cc1` (configuration not stated), the inhibition was 53.9%.

`O=C1[C@H]2[C@@H](c3ccc(F)cc3)N3C(=O)N(c4ccc(C(F)(F)F)cc4)C(=O)[C@@]3(Cc3ccccc3)[C@H]2C(=O)N1C1CCCCC1`: the inhibition is 2.08%.

With `O=C(O)c1cc(S(=O)(=O)Nc2ccc3cn[nH]c3c2)ccc1Br`, the inhibition was 42.7%.

Take `COc1ccc(C(=O)c2c3ccc([N+](=O)[O-])cc3[n+]([O-])n2CCCN)cc1`: the inhibition is -50.8%.

On to `O=C(/C=C/c1cccc([N+](=O)[O-])c1)NCCSCc1ccco1`, for which the inhibition was 98.5% (active).

Regarding `Cc1nc(C)c(-c2csc(NCCc3ccccc3)n2)s1`, the inhibition is 24%.

On to `CCOc1cccc(/C=N/NC(=S)NCCN2CCOCC2)c1O`, for which the inhibition is 49.2%.

`Cc1ccc(S(=O)(=O)NCCC(=O)OCC(=O)N(C)c2ccccc2)cc1`: the inhibition was -0.745%.

Take `CC(C)(C)NC(=O)NCc1ccco1`: the inhibition was 6.08%.

With `COc1ccc(-c2csc(NC(=O)COC(=O)c3ccc(Br)o3)n2)cc1`, the inhibition is 53.6%.
